# According to PubChem BioAssay AID686978 (National Center for Advancing Translational Sciences (NCATS), 2013):
# Among all 420,000 compounds or so, about 64,000 (15%) were called active. Inconclusive results (about 27%) are left out. These entries were drawn from the full list. Values without a mark were called inactive. The call rests on the fitted dose curve; in most records, active means well fitted inhibition curve with a large enough effect; inconclusive means small, poorly fitted or top-dose-only effect; inactive means flat fitted curve, though single readings scatter.
# Assay: qHTS for Inhibitors of human tyrosyl-DNA phosphodiesterase 1 (TDP1): qHTS in cells in absence of CPT; further: nearly all actives have a fitted effect of over 55% in size
# Settings: DT40 Tdp1-/- hTDP1 cells, no CPT, ATP luminescence, 48 h; activity change, negative = growth inhibition: at 46.2 µM (top of the series)
# In short: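 Readout: luminescence from CellTiter-Glo after 30 min in the dark at RT. Cells: DT40 Tdp1-/- with stable hTDP1, 400/well. Exposure: compounds alone, ≥48 hr, 37 °C.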
# On the % scale 0 is the no-effect control and ±100 the full control effect; potency means the concentration at half of the fitted maximal effect.
Compound,"activity change, negative = growth inhibition",Potency
Oc1ccc(-c2nncn2-c2ccccc2)cc1,-19%,
c1ccc(C2=Nc3cccc4cccc(c34)N2)cc1,,11.6 µM (active)
C/C(CC(=O)Nc1ccc(N(C)C)cc1)=N\NC(=O)c1ccccc1F,6.54%,
COc1ccc(CCNc2nc(-c3ccc(Cl)cc3)cc(C(F)(F)F)n2)cc1OC,,25.9 µM (active)
Cc1ccc(-c2nnc(CN3CCN(C)CC3)o2)cc1,-10.4%,
CC(C)Oc1ccc(C(CC(=O)N2CCOCC2)C(C)C)cc1 (configuration not stated),13.9%,
CCN1N=C(c2ccccc2)CCC1=O,0.898%,
Cc1cccc(NC(=O)c2nnn(-c3cccc(C(F)(F)F)c3)c2N)c1,-4.86%,
C/C(CC(=O)N1CCN(C=O)CC1)=N\NC(=O)c1ccc(Br)cc1,-7.46%,
Cc1c(C(=O)N2CCCC2)c(S(=O)(=O)NCC(C)c2ccccc2)c(C)n1C (configuration not stated),-3.35%,
COc1ccc(C(=O)N2CCCC(C(=O)c3ccccc3OC)C2)cc1OC (configuration not stated),15.4%,
CCC(c1nnnn1C1CCCC1)N1CCN(C(=O)c2ccco2)CC1 (configuration not stated),1.8%,
Cn1c(=O)c(=O)n(C)c2cc(S(=O)(=O)NCCc3ccccc3)ccc21,-4.87%,
O=C(O)c1cc(S(=O)(=O)Nc2ccc3cn[nH]c3c2)ccc1Br,7.47%,
CONC(=O)c1cc(OCC(F)(F)F)ccc1OCC(F)(F)F,2.93%,
COc1ccc(Cc2nc3ccc(C(=O)NCc4ccccc4C)cc3o2)cc1,,8.2 µM (active)
O=c1c2ccccc2ncn1/N=C/c1ccccc1,-4.26%,
COc1ccccc1N1CCN(C(=O)c2cc(=O)c3cc(C)cc(C)c3o2)CC1,,0.0082 µM (active)
Cc1ccc(S(=O)(=O)N2CC(C)N(S(C)(=O)=O)C2)cc1 (configuration not stated),-1.31%,

Compound,"activity change, negative = growth inhibition",Potency
COc1cc(NC(=S)N2CCCC(C)C2)cc(OC)c1OC (configuration not stated),-27%,
CCCn1c(N)c(C(=O)CSc2nnc(Cc3cccs3)n2C2CC2)c(=O)[nH]c1=O,-20.6%,
O=C(c1cccs1)c1cn(CCOc2ccc(Cl)cc2)c2ccccc12,,7.31 µM (active)
CCCCSCCCNC(=O)C1CCC(CNS(=O)(=O)c2ccc(NC(C)=O)cc2)CC1 (configuration not stated),3.72%,
CC(=O)c1c(N)n(C)c(=O)n(C)c1=O,0.345%,
CCOc1cnc(C(=O)NNC(=O)c2ccccc2Br)o1,1.36%,
COc1ccc([C@H]2CC(=O)C=C(c3ccc(OC(F)(F)F)cc3)C2)cc1OC,,16.4 µM (active)
CCCc1nc2oc3c(=O)[nH]cnc3c2c2c1COC(C)(C)C2,0.996%,
CCS(=O)(=O)N1CCCC(C(=O)NCc2ccc(C)cc2)C1 (configuration not stated),-1.29%,
COc1cc(OC)cc(C(=O)Nc2ncc3c(n2)CC(C)(C)CC3=O)c1,-8.15%,
COc1ccc(/C=N/Nc2nc(-c3ccc(C)cc3)c(C#N)c(=O)[nH]2)cc1,-13.2%,
C[N+]1(CC(=O)c2cccs2)CCOCC1,-7.74%,
Cc1cc(C(=O)NNC(=O)c2cccc(S(=O)(=O)N3CCOCC3)c2)c2ccccc2n1,-3.56%,
Cc1cccc(C)c1NC(=O)CN(C)C(=O)CCC(=O)c1ccccc1,6.97%,
NC(Cc1ccc(F)cc1)c1csc(Nc2nncc3ccccc23)n1 (configuration not stated),,4.11 µM (active)
S=C(NN=Cc1ccccn1)Nc1ccccn1,,1.46 µM (active)
CCc1ccc(C(=O)COC(=O)c2ccco2)cc1,13.7%,
CN(C)C(CNC(=O)c1ccc(S(=O)(=O)NCc2ccco2)cc1)c1ccccc1 (configuration not stated),-3.83%,
C=CCOc1cccc(C2NC(=O)c3ccccc3O2)c1 (configuration not stated),-17.6%,

Compound,"activity change, negative = growth inhibition",Potency
COC(=O)c1onc(-c2c(OC)cc(OC)cc2OC)c1C(=O)OC,-7.15%,
Cc1ccccc1-c1nc(C#N)c(NCc2ccco2)o1,-18.2%,
Cc1nnc(NC(=O)/C=C/c2ccco2)s1,-3.69%,
Cc1ccc(SCc2c(C(=O)N/N=C/C3CC=CCC3)nnn2-c2nonc2N)cc1 (configuration not stated),-24.7%,
C[C@H](NC(=O)NCCc1ccccc1)C(=O)O,3.87%,
CCn1cc(C(=O)OCC(=O)Nc2cccc(C)c2)c(=O)c2ccc(C)nc21,-0.576%,
Cc1nn(-c2ccccc2)nc1C(=O)OCC(=O)N1CCCCC1C (configuration not stated),-5.31%,
Cc1ccc(N(C(=O)Cc2cccs2)C(C(=O)NCC2CCCO2)c2ccncc2)cc1 (configuration not stated),-4.89%,
Cc1ccc(C(CNC(=O)Nc2cccc(C)c2)N2CCN(C)CC2)cc1 (configuration not stated),-0.589%,
S=C1SCN(CCN2CCOCC2)CN1Cc1ccccc1,,3.16 µM (active)
CC(=O)N1CCC2(CCCN(Cc3ccc(C#N)cc3)C2)CC1,0.656%,
CN(Cc1ccco1)S(=O)(=O)c1nnc(NC(=O)c2ccccc2)s1,15.1%,
C=CCOc1ccccc1NC(=O)CN1C(=O)CNC1=O,-7.28%,
Oc1c(Br)cccc1/C=N/Nc1c(F)c(F)c(F)c(F)c1F,,20.6 µM (active)
COCc1[nH]nc2c1C(C1C=CCCC1)C(C#N)=C(N)O2 (configuration not stated),,20.6 µM (active)
O=[N+]([O-])c1ccc(S(=O)(=O)N2CCN(c3nc(-c4ccccc4)nc4ccccc34)CC2)cc1,-8.56%,
CC(C)C(=O)NCC(c1cccs1)S(=O)(=O)c1ccc(F)cc1 (configuration not stated),11.1%,
COc1cccc(N2CC(C(=O)NCc3n[nH]c(=O)c4ccccc34)CC2=O)c1 (configuration not stated),-16.6%,
Cc1ccc(NC(=O)O/N=C/c2cccc([N+](=O)[O-])c2)cc1,11.3%,
